A selection: hits, their analogues and other compounds. The true share with any hit is near 8.3%.
RORg inh – ROR gamma (mouse) transcription inhibition; Potency, µM (highest dose often 53.6 µM), inactives show at the top dose activity change, negative = inhibition, actives largely listed as inhibitors; hit rate 5.4% among 310,000; Drosophila S2 Gal4-RORgamma UAS-luciferase reporter, 20 h; also: potency is read from the fitted curve at half-maximal effect; % is scaled to controls: 0 for no effect and ±100 for the full control effect; nearly all actives have a fitted effect of over 60% in size
Target sequence (P51450 whole entry, looked up, the tested form may be a part): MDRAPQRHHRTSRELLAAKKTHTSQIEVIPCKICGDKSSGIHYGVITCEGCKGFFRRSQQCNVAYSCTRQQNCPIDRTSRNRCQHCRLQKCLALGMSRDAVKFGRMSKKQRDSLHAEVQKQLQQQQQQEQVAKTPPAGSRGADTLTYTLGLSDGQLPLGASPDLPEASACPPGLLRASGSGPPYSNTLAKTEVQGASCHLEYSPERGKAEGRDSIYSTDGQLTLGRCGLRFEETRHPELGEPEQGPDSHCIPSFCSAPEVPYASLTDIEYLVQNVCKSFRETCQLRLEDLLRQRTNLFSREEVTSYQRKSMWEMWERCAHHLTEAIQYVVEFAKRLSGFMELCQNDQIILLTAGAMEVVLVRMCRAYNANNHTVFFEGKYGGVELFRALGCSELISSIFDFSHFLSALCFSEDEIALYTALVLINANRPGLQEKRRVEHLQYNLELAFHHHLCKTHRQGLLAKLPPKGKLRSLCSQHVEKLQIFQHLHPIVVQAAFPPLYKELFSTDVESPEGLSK
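Drosophila S2 cells stably expressing Gal4-DBD/mouse RORγ fusion under metallothionein promoter plus UAS-luciferase; compound 1 h, then 700 uM CuSO4 induction for 20 h at ambient temperature; inhibition read as reduced luminescence.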
MCF10A rereplic – induces DNA re-replication in MCF 10a normal breast cells; AID 624296; Potency, µM (highest dose often 46.1 µM), inactives show top-dose activity, positive = re-replication, hits mostly activators; hit rate 2.9% among 350,000; MCF 10A DNA re-replication, Hoechst nuclear intensity, 48 h; also: potency is read from the fitted curve at half-maximal effect; % of control where 0% means no effect; nearly all actives have a fitted effect of over 50% in size
SW480 rerep – DNA re-replication induction in SW480 cells | AID 624297 | hit rate 1.8% among 340,000 | SW480 DNA re-replication, Hoechst DNA content imaging, 48 h | Potency, µM (top dose mostly 46.1 µM), for the others: at the top dose re-replication activation, hits mostly activators; also: potency is read from the fitted curve at half-maximal effect; % of control where 0% means no effect; nearly all actives have a fitted effect of over 55% in size
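Compounds, transferred as 23 nL by pin tool, were incubated with cells for 48 hr; DNA content per nucleus was then quantified by Hoechst staining and fluorescence plate imaging.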
Giardia kill – kills Giardia lamblia; activity change, % at 7.66 µM, hits read low; hit rate 0.15% among 340,000; Giardia lamblia trophozoite viability; in the data active = activity change below about -80%; inconclusive = between about -30% and that limit;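 also: parasites exposed to compound for two days anaerobically before the ATP read; % is scaled to controls: 0 for no effect and ±100 for the full control effect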
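Anaerobic 48 hrs incubation at 37 deg C of 100 trophozoites/well with test compounds; ATPLite 1-Step luminescence, 15-30 min RT, reports cellular ATP as viability.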
Chronic BCR inh – chronic active BCR signaling inhibition. ABC-DLBCL IkBa-CBG/CBR reporter, luminescence ratio, 4 h. Potency, µM (titrated, usually from 46.1 µM), without a hit: at the highest dose activity change, negative = inhibition, actives largely listed as inhibitors. hit rate 0.05% among 340,000. AID 493014; active = well fitted inhibition curve with a large enough effect in the signal ratio, with a control signal flat, not every such curve was filed as active; inconclusive = small, poorly fitted or top-dose-only effect, or effect the other way, or a change in a side signal; the % refers to the signal ratio;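 also: potency is read from the fitted curve at half-maximal effect; plate controls were basal doxycycline-induced cells for no effect and cells given 10 µM MG132 for full effect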
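Concentration-response series (up to 46 uM) were applied to TMD8 dual-reporter cells for 4 h at 37C with doxycycline. Green/red ratio, after filter-overlap correction, defined %Activity; red signal alone was normalised to basal cells and zero luminescence.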
VP16 counter – Gal4-VP16 reporter inhibition counter-screen. Drosophila S2 Gal4-VP16 UAS-luciferase, luminescence, 20 h. Potency, µM (top dose mostly 53.6 µM), inactives show top-dose activity, negative = inhibition, usual class: inhibitors. hit rate 3.5% among 310,000. AID 2546;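 also: Gal4-VP16 expression switched on by copper sulfate through the metallothionein promoter; potency is read from the fitted curve at half-maximal effect; % is scaled to controls: 0 for no effect and ±100 for the full control effect; nearly all actives have a fitted effect of over 50% in size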
An asterisk follows results filed as active; ? = inconclusive; . = no result given; [ ] = remark or other dose. Unless noted, calls follow the shape of the dose curve; as a rule, active = well fitted curve in the direction sought with a large enough effect; inconclusive = small, poorly fitted or top-dose-only effect, or another doubt; inactive = no such curve, though single readings can be large; an effect the other way counts as inactive or inconclusive.

SMILES	RORg inh	MCF10A rereplic	SW480 rerep	Giardia kill	Chronic BCR inh	VP16 counter
CC1Cc2ccccc2N1C(=S)Nc1ccc(S(N)(=O)=O)cc1 (configuration not stated)	28%	8%	-1%	3	2%	10%
CCN(CC)CCCNc1nc(CN2CCOCC2)nc2sc3c(c12)CCC3	-6%	15%	6%	12	-8%	-2%
O=C(NCCCN1CCOCC1)c1ccc(/C=C2\Oc3ccccc3N(Cc3ccccc3F)C2=O)cc1	?	5.2µM*	?	25	-1%	?
N[C@@]1(C(=O)O)CO[C@H]2[C@H](C(=O)O)[C@H]21	2%	.	.	.	.	-3%
COc1ccc(-c2cc(C(=O)N/N=C/c3ccc(OC)c(COCC(F)(F)C(F)F)c3)c3ccccc3n2)c(OC)c1	-5%	23µM*	17%	-2	?	-1%
COc1ccccc1C(=O)Nc1nnc(-c2ccc(F)cc2)s1	41%	-7%	-1%	-7	?	23%
O=c1c2c(nc3c(-c4ccccc4)c[nH]n13)CCC2	6.3µM*	-3%	-4%	14	?	?
Oc1ccc(Br)cc1-c1nc2cnccn2c1NC1CCCC1	22µM*	?	?	-18	7%	?
COCCN(C(=S)Nc1c(C)cccc1C)C(C)c1cccs1 (configuration not stated)	?	9%	-30%	-25	-8%	?
Cc1c(C(=O)NCCSCc2cccc(C(F)(F)F)c2)cnn1-c1ccc(F)cc1	42%	21%	-3%	-5	-6%	6%
COc1cccc(/C=N/NC(=S)NC2CC3CC2C2C=CCC32)c1O (configuration not stated)	8.9µM*	?	14%	-25	?	?
COc1cc(-c2nc3ccc4ccccc4c3c3c2CCC3)ccc1O	-15%[10 µM]	?	-1%	4	-4%	0%
COc1ccc(-c2nnc(NC(=O)c3ccc(S(=O)(=O)N(C)CC4CCCO4)cc3)o2)c(OC)c1 (configuration not stated)	0.71µM*	?	?	-8	-6%	1µM*
O=C(OC1Cc2c(O)cc(O)cc2OC1c1cc(O)c(O)c(O)c1-c1c(C2Oc3cc(O)cc(O)c3CC2O)cc(O)c(O)c1O)c1cc(O)c(O)c(O)c1 (configuration not stated)	-2%	.	.	.	.	-3%
CCCCCCSc1cccc(-c2nc3ccccn3c2NCc2ccccc2)c1	.	21µM*	?	-12	1%	.
CCOc1cc(-c2sc(Nc3ccccc3)n[n+]2-c2ccc(F)cc2)ccc1OC	-22%	-9%	10%	49	1%	-18%
COc1ccc(Nc2nc(NCc3ccco3)nc(N/N=C/c3ccccc3)n2)cc1	10%	?	-3%	17	2%	-18%
O=C(Nc1nc2ccccc2s1)c1cc(-c2ccccc2)nn1-c1ccccc1	10µM*	?	14%	7	-5%	?
O=Cc1sc(=O)n(Cc2cccc(C(=O)O)c2)c1Cl	8%	29µM*	4%	-2	5%	?
COc1ccc(C(=O)NC(=S)Nc2cc(C)ccn2)cc1[N+](=O)[O-]	?	-9%	-7%	16	0%	1µM*
Cc1c(C(=O)N(C)C)sc2c1c(=O)n(-c1ccc(Cl)cc1)c(=O)n2CC(=O)C(C)(C)C	.	.	.	.	-4%	.
O=[N+]([O-])c1ccc(C=Nc2cccc3ccccc23)s1	?	21µM*	6.5µM*	1	?	?
CCOC(=O)C1CCCN(C(=O)/C=C/c2ccc(Cl)cc2)C1 (configuration not stated)	?	-5%	-11%	-6	-1%	-18%
Cc1nc(=S)n(-c2ccccc2)[nH]1	?	1%	3%	-7	4%	?
Cc1cccc(OCC(=O)N/N=C/C=C/c2ccco2)c1	?	?	-5%	-2	?	?
SMILES	RORg inh	MCF10A rereplic	SW480 rerep	Giardia kill	Chronic BCR inh	VP16 counter
COc1ccc(C(=O)NC(=S)Nc2ccc3[nH]c(=O)[nH]c3c2)c(OC)c1	-6%	1%	-5%	-2	1%	10%
Cc1cc(C)nc(-n2nc(C)c3c(C)c(C)c(C)nc32)n1	10µM*	.	.	.	-11%	-6%
O=C(N/N=C/C=C/c1ccco1)c1ccncc1	10µM*	-3%	-1%	8	?	?
CC1(C)CC(=O)C(C=Nc2cccnc2/N=C/C2=C(O)CC(C)(C)CC2=O)=C(O)C1	10µM*	14%	17%	-7	-7%	-13%
CSc1cccc(NC(=S)N2CCC(N(C)C3CCCCC3C)CC2)c1 (configuration not stated)	13µM*	18%	0%	-22	?	-71%
Clc1ccc(CSc2nnc(-c3c[nH]c4ccccc34)o2)cc1	-11%	21µM*	1%	25	?	2%
O=Cc1cn(-c2ccccc2)nc1-c1cc2c(ccc3ccccc32)oc1=O	-12%	2.9µM*	2%	1	1%	0%
COc1ccc(NC(=O)CCSc2ccc3ccccc3n2)cc1	-9%[10 µM]	10µM*	-3%	-21	?	-15%
COc1ccc(-c2nc3scc(CCNS(=O)(=O)c4ccc(C)cc4)n3n2)cc1	.	.	.	.	-2%	.
COc1cc(CC(=O)Nc2nccs2)cc(OC)c1OC	-13%	0%	-18%	-7	-2%	-8%
CCOC(=O)c1sc(NC(=O)CC(C)c2ccccc2)nc1C (configuration not stated)	17%	27%	?	-23	?	-11%
O=C(NC(=S)Nc1ccc(Cl)cn1)c1cccs1	?	1%	3%	?	?	1µM*
CCN(Cc1ccccc1)C(=O)COC(=O)CNC(=O)c1ccc(C)s1	-5%	-14%	-18%	4	0%	-4%
COc1cc(-c2ccc3c(=O)c4ccccc4sc3c2)cc(OC)c1OC	.	3.7µM*	0.65µM*	0	0%	.
O=C(/C=C/c1cccs1)NC(=S)Nc1ccc(S(=O)(=O)Nc2ccccc2C(F)(F)F)cc1	4%	21%	-23%	-10	6%	-6%
CCOc1ccccc1NC(=S)N1CCN(c2ccc(OC)cc2)CC1	11µM*	10%	1%	4	3%	18µM*
Cc1cc(NC(=O)CSc2nnc(CNC(=O)c3ccc(F)cc3)o2)no1	-25%	-3%	-24%	28	2%	-3%
CN(Cc1ccc(Cl)c(Cl)c1)C(=O)c1cccc(S(=O)(=O)N2CCN(Cc3ccccc3)CC2)c1	.	29%	-34%	13	?	.
CC1=C(C(=O)OCC2CCCO2)C(c2ccsc2)C2=C(CCCC2=O)N1 (configuration not stated)	-5%	-2%[9.22 µM]	?	17	0%	-14%[10 µM]
Cc1cc(O)c(C(C)C)cc1N=Cc1ccccc1O	-82%	23%	?	-4	?	?

Screening results: PubChem BioAssay, National Center for Advancing Translational Sciences (NCATS)
